Screening results as filed in PubChem BioAssay.
Shown are actives, neighbours in structure and some others; about 2.8% of the full set was active somewhere.
Mcl1-Noxa inh – Mcl-1/Noxa binding inhibitors, primary screen, biochemical, TR-FRET, 1536-well; Induced myeloid leukemia cell differentiation protein Mcl-1 (Homo sapiens), Q07820; TR-FRET Mcl-1/Noxa peptide binding, 2 h; inhibition, % at 21.7 µM; 220,000 compounds, 1.5% hits; AID 1022, 2008;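 active = compounds that cut the protein-peptide binding signal by more than 50% relative to plate controls in a single-dose test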;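 also: His-tagged Mcl-1 with rhodamine Noxa BH3 peptide and terbium anti-His antibody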
Target sequence (Q07820 whole entry, looked up): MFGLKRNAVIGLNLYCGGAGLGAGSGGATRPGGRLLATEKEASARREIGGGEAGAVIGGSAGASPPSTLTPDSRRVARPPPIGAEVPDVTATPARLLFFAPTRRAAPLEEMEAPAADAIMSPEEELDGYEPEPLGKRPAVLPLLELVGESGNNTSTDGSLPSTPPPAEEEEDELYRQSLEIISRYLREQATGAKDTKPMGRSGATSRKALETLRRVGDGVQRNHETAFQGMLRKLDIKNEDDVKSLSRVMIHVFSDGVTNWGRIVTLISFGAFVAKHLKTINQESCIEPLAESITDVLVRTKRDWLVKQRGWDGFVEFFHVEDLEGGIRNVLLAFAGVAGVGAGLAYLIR
L929 necroptosis – inhibitors of zVAD-triggered necroptosis, primary screen, L929 cells; L929 zVAD necroptosis rescue, ATP luminescence, 24 h; with zVAD 60 µM; viability rescue, % at 10 µM; 220,000 compounds, 0.38% hits;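 active = activation, scaled between plate controls, above about 75%, limit read from the data; inactive = activation under that limit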
TNF necrop inh – inhibitors of TNF-alpha triggered necroptosis, primary screen, cell-based, Jurkat FADD-/-, single concentration. Jurkat FADD-/- TNF necroptosis rescue, ATP luminescence, 24 h; 0 = TNF only, 100 = no-TNF cells. activation (protection from cell death), % at 10 µM. 220,000 compounds, 0.068% hits. AID 463075, 2010;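 active = activation, meaning protection from cell death, of at least 50% relative to plate controls; inactive = activation below 50%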;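 also: necroptosis triggered by 40 ng/mL TNF-alpha added together with compound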
Calpain2 inh – inhibitors of pig calpain II, primary screen, biochemical, fluorogenic peptide substrate, 1536-well. 220,000 compounds, 0.37% hits. AID 1236, 2008. purified calpain II, 30 min. inhibition, % at 16 µM;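 active = inhibition above about 50%, limit read from the data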
Mcl1 Bid PPI – Mcl-1/Bid binding inhibitors, primary screen, biochemical, TR-FRET, 1536-well; Induced myeloid leukemia cell differentiation protein Mcl-1 (Homo sapiens), Q07820; TR-FRET Mcl-1/Bid-Dy647 peptide binding; inhibition, % at 21.7 µM; 220,000 compounds, 0.97% hits; AID 1021, 2008;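 active = compounds that cut the binding signal by more than half at the single screening dose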;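 also: His-tagged Mcl-1 with europium anti-His antibody binding Bid BH3 peptide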
Bim-Mcl-1 – inhibitors of Bim peptide binding to Mcl-1, primary screen, biochemical, bead-based flow cytometry, multiplex; Bim peptide-Mcl-1 binding; AID 1009, 2008; 190,000 compounds, 0.1% hits; inhibition, % at 10 µM; Induced myeloid leukemia cell differentiation protein Mcl-1 (Homo sapiens), Q07820; in the data active = inhibition above about 40%
Each line names hits and unclear results; the compound was inactive in the other large screens.

CNc1sc(C(=O)c2ccccc2F)c(N)c1-c1nc2ccccc2s1	Mcl1-Noxa inh 85.9
O=C(Nc1ccc2c(c1)Cc1ccccc1-2)c1cccnc1	none
Cc1ccc(/C=c2/sc3nnc(-c4ccccc4Cl)n3c2=O)o1	none
CC1(C(=O)NCc2ccc(Cl)c(Cl)c2)Oc2ccccc2NC1=O (centres undefined)	none
COc1ccc(Br)cc1C(=O)N/N=C/c1ccc([N+](=O)[O-])cc1	none
NNC(=O)c1cc2c(N3CCC(Cc4ccccc4)CC3)ncnc2s1	none
CCSc1ncc(Cl)c(C(=O)Nc2sc3c(c2C(=O)NCc2cccnc2)CCCC3)n1	Mcl1 Bid PPI 59.2, Bim-Mcl-1 44.0
Cc1ccc(C(c2nnnn2CC2CCCO2)N2CCN(c3cccc(C)c3C)CC2)cc1 (centres undefined)	none
CC(C)N(C(=O)c1sc2cc([N+](=O)[O-])ccc2c1Cl)C(C)C	Mcl1 Bid PPI 97.1
Clc1cccc(N/N=C/c2ccc(N3CCOCC3)s2)c1	Mcl1-Noxa inh 87
O=C(ONc1ccc(N=NC(=O)c2ccccc2O)cc1)c1ccccc1	Mcl1-Noxa inh 84, Mcl1 Bid PPI 88
Cc1nn(Cc2ccccc2)c(C)c1/C=N/NC(=O)c1ccccc1O	none (no result: Bim-Mcl-1)
Cc1ccc(S(=O)(=O)c2c[nH]c3cc4c(cc3c2=O)OCO4)cc1	none (no result: Bim-Mcl-1)
O=C(/C=C/c1cc[n+](CC(=O)c2ccc3cccc4c3c2CC4)cc1)c1ccc2cccc3c2c1CC3	Mcl1-Noxa inh 55, Mcl1 Bid PPI 99 (no result: Bim-Mcl-1)
CC1(c2ccc(Cl)cc2Cl)OCC(Cn2ccnc2)O1 (centres undefined)	Mcl1 Bid PPI 80
COc1cnn(-c2ccc(Br)cc2)c(=O)c1SCc1ccccc1	Mcl1-Noxa inh 76
CCN(CC)c1ccc(C(=O)OCC(=O)Nc2ccc3[nH]c(=O)[nH]c3c2)cc1	Mcl1-Noxa inh 55
CCN(CC)c1ccc(NC(=O)COC(=O)c2ccc3ccccc3n2)cc1	Mcl1-Noxa inh 57
CC(=O)N1CCc2ccc(S(=O)(=O)N3CCN(C)CC3)cc21	none
COc1cccc(CNC(=O)CSCc2cnn(-c3ccccc3)c2-n2cccc2)c1OC	Mcl1 Bid PPI 72
O=C(CCNc1ccccc1)c1cccc([N+](=O)[O-])c1	Calpain2 inh 51
CN(C)c1ccc(N=Nc2ccccc2C(=O)OCC(=O)N(C)c2ccccc2)cc1	none
Cc1ccc(S(=O)(=O)/C=C/c2ccccc2)cc1	none
Oc1cccc(C=NCc2ccccc2)c1O	none
CSCC[C@@H](Nc1nc(-c2ccccc2)nc2c1oc1ccccc12)C(=O)O	Mcl1 Bid PPI 60
Cc1sc(NC(=O)c2cccs2)nc1-c1ccccc1	none
CN1C=C/C(=C\c2cc[n+](C)c3ccccc23)c2ccccc21	Mcl1-Noxa inh 84.9
COc1ccccc1NC(=O)CN(Cc1ccco1)C(=O)c1ccc(Cl)nc1	none
CNc1ccc(Br)cc(C(=O)/C=C/c2cc(OC)ccc2OC)c1=O	Mcl1-Noxa inh 86.8
Cc1ccc(Oc2ccc(C(=O)NCc3ccncc3)cc2)cc1	Calpain2 inh 50
O=C1N=C(N2CCN(c3ccccc3)CC2)S/C1=C\c1ccco1	none
CCCCSCCCNC(=O)Nc1ccc(C)c(C)c1	none
O=C(NNC(=O)c1cc(OCC(F)(F)F)ccc1OCC(F)(F)F)c1cccc(C(F)(F)F)c1	Calpain2 inh 91.6
O=C(N/C=N/OCc1ccc(Cl)cc1Cl)NOCc1ncc(C(F)(F)F)cc1Cl	none
O=C(c1ccc(Cl)cc1)c1oc2ccccc2c1CS(=O)(=O)c1ccccc1	Calpain2 inh 60
O=C(O)c1ccccc1-c1ccc(/C=c2\sc3nc4cc(Br)cnc4n3c2=O)o1	Mcl1-Noxa inh 90.8, Mcl1 Bid PPI 77.5
CCSC1=NC2(CCCCC2)Nc2sc3c(c21)CCCC3	Mcl1 Bid PPI 74.4
CCn1c(C)cc(/C=C2\NC(=O)N(CC(=O)Nc3cccc(C)c3)C2=O)c1C	none
CCOCCOC(=O)c1ccc(-n2cncn2)nc1	none
CCC(CC)c1nnc(NC(=O)c2cc(C(=O)OC)cc([N+](=O)[O-])c2)s1	none (no result: L929 necroptosis)
N#C/C(=C\c1ccc(N2CCCC2)c([N+](=O)[O-])c1)c1nc2ccccc2[nH]1	Mcl1 Bid PPI 68
COc1ccccc1C(=O)NNC(=O)CCCN1C(=O)/C(=C/c2cccs2)SC1=S	Mcl1-Noxa inh 52
CC(C)c1ccccc1NC(=S)NN(Cc1ccccc1)c1ccccc1	Calpain2 inh 50
CC(=O)NC1(C(F)(F)F)C(=O)Nc2c1c(=O)[nH]c(=O)n2Cc1ccco1 (centres undefined)	none
CCn1c(O)c(/C=C2\C=NN=C2c2ccc(C)cc2)sc1=S	none
Cc1ccc(NC(=O)c2ccc3c(c2)nnn3C)cc1	none
O=C(N/N=C/c1ccc(Cl)c([N+](=O)[O-])c1)c1cc(-c2ccc3c4c(cccc24)CC3)n[nH]1	Mcl1-Noxa inh 64 (no result: Bim-Mcl-1)
CC(C)(C)c1ccccc1NC(=S)NC1CCCCC1	none
Cn1c(N)c(C(=O)CSc2nc3ccccc3c(=O)n2Cc2ccccc2)c(=O)n(C)c1=O	Mcl1 Bid PPI 51.8 (no result: Bim-Mcl-1)
Cc1cc(C)c2nc3sc(C(=O)N4CCOCC4)c(N)c3cc2c1	Mcl1-Noxa inh 65 (no result: Bim-Mcl-1)
CC(Nc1ccccc1)c1ccncc1 (centres undefined)	none
O=C(O)/C=C/C(=O)Nc1ccc(Oc2ccc(NC(=O)/C=C/C(=O)O)cc2)cc1	Mcl1-Noxa inh 66
Cc1cc(C)nc(Nc2nc3ccccc3[nH]2)n1	none
Cc1ccc(NC(=O)CSc2nc3ccccc3c3nc4ccccc4n23)cc1	Mcl1 Bid PPI 61.8
COc1ccc(-c2cc3ccccc3oc2=O)cc1NC(=S)NC(=O)c1ccc2c(c1)OCCO2	none
CCOC(=O)N1C=CC=C[C@@H]2[C@@H](N3C(=O)c4ccccc4C3=O)C(=O)N21	none (no result: L929 necroptosis)
Cc1nc(SCC(=O)NC(=O)NC(C)(C)C)nc(C)c1C	none (no result: Bim-Mcl-1)
O=C(Cc1ccc([N+](=O)[O-])cc1)NCc1ccccn1	Mcl1-Noxa inh 69
COc1cccc(/C=N/NC(=O)c2ccc(COc3ccc(Cl)cc3Cl)o2)c1	none
